Shown are actives, neighbours in structure and some others; about 8.3% of the full set was active somewhere.
Lassa entry inh – qHTS for Inhibitors of binding or entry into cells for Lassa Virus. actives 1.2% (n = 300,000). Potency, µM (series often up to 37.9 µM), for the others: at the highest dose activity change, negative = inhibition, hits mostly inhibitors. Lassa virus pseudotype entry inhibition, cell reporter; calls by dose curve; tested in HEK293 cells; further: potency means the concentration at half of the fitted maximal effect; nearly all actives have a fitted effect of over 50% in size
FMDV antiviral – High Throughput Screening for Foot and Mouth Disease Virus Antivirals. actives 1.2% (n = 410,000). FMDV antiviral cell-based qHTS. AID 1159524, 2015. Potency, µM (highest dose often 57.9 µM), without a hit: top-dose activity change, negative = inhibition, hits mostly inhibitors; calls by dose curve; tested in HEK293T cells; further: read-out not given here; potency means the concentration at half of the fitted maximal effect; nearly all actives have a fitted effect of over 45% in size
Giardia FBPA inh – qHTS Assay for Inhibitors of Fructose-1,6-bisphosphate Aldolase from Giardia Lamblia. A8B2U2. actives 0.71% (n = 290,000). Potency, µM (highest dose often 59.6 µM), without a hit: at the top dose activity, negative = inhibition, actives largely listed as inhibitors. purified Giardia FBPA; further: potency means the concentration at half of the fitted maximal effect; nearly all actives have a fitted effect of over 55% in size
Target sequence (A8B2U2 whole entry, looked up): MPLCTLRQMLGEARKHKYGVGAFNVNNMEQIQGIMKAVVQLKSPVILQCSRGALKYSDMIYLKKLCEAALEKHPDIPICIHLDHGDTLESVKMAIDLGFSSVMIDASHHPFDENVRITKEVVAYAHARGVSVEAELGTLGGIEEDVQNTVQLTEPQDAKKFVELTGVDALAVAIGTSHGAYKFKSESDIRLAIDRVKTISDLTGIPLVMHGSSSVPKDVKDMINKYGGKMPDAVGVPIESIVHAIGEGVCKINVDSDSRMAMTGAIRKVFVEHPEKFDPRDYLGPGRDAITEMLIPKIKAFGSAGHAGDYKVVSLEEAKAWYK
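Giardia FBPA (40 nM reagent) was preincubated 10 min at RT with compound (up to 57.5 uM final), then substrate plus GAPDH/TPI/NAD/arsenate coupling system with diaphorase/resazurin was added; resorufin fluorescence (525/598 nm) was read after 20 min.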
HCV inh – qHTS Assay for Inhibitors of Hepatitis C Virus (HCV); Huh7.5.1 HCVcc-Cre infection, luciferase reporter, 44 h; Potency, µM (top dose mostly 41.8 µM), without a hit: top-dose activity change, negative = inhibition, hits mostly inhibitors; actives 3.4% (n = 340,000); AID 651820, 2012; further: potency means the concentration at half of the fitted maximal effect
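1,000 cells/well; 4 h culture; + compound; + HCVcc-Cre (~0.5 moi); 44 h; luciferase substrate, RT 15 min; read 15 sec.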
HCMV antiviral – qHTS Assay for inhibitors of the human cytomegalovirus (HCMV); AID 1259415, 2018; actives 4.5% (n = 410,000); activity change, negative = inhibition, % at 57.5 µM; HFF cells, HCMV-luciferase reporter, 72 h; active compounds read low; in the data active means activity change below about -60%; inconclusive means no clear call, values can overlap the other calls; inactive means above about -39%
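Inhibition of viral replication was scored as loss of reporter luminescence in HFFs infected with HCMV-luciferase (MOI 1 PFU/cell) for 72 h; compounds tested at 2 doses, normalized to buffer and Salinomycin controls.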
MARV entry inh – qHTS for inhibitors of binding or entry into cells for Marburg Virus | Marburg virus pseudotyped entry inhibition, cell reporter | Potency, µM (titrated, usually from 37.8 µM), for the others: at the top dose activity change, negative = inhibition, most hits filed as inhibitors | AID 540276, 2011 | actives 1.8% (n = 300,000); calls by dose curve; tested in HEK293 cells; further: potency means the concentration at half of the fitted maximal effect
The depositor's hits bear a star; ? = inconclusive; · = not tested or not shown; [ ] = another dose, or the depositor's remark. Unless noted, the call rests on the fitted dose curve; in most records, active means well fitted curve in the direction sought with a large enough effect; inconclusive means small, poorly fitted or top-dose-only effect, or another doubt; inactive means no such curve, though single readings can be large; an effect the other way counts as inactive or inconclusive. On the % scale 0 is the no-effect control and ±100 the full control effect.

SMILES	Lassa entry inh	FMDV antiviral	Giardia FBPA inh	HCV inh	HCMV antiviral	MARV entry inh
COc1ccc(C(=O)O/N=C(\N)Cc2ccc(Cl)cc2)cc1OC	11.2µM*	?	4.0%	31.6µM*	?	?
COc1cccc(OC)c1C(=O)Nc1ccc2c(c1)N(C(C)=O)CCC2	19.8%[46.1 µM]	-8.2%	·	·	-36.5	·
CCc1ccc(NC(=O)Cn2c(=O)n(-c3ccc(OC)cc3)c(=O)c3ccc(C(=O)NCc4ccc(C)cc4)cc32)cc1	5.3%[46.1 µM]	-10.4%	·	·	-3.8	16.3%[46.1 µM]
COC(=O)c1sc(NC(=O)c2ccc([N+](=O)[O-])o2)c(C#N)c1C	·	?	8.0%	11.2µM*	0.0	6.5%
O=C1OCC2=C1C(c1cccc(Cl)c1)CC(=O)N2c1ccc(C(F)(F)F)cc1 (stereo unspecified)	-6.5%[46.1 µM]	0.0%	·	·	7.8	-21.3%[46.1 µM]
COc1cc2c(cc1OC)C(c1ccc(-c3cc(Cl)ccc3Cl)o1)=NCC2	?	17.8µM*	-5.8%	?	·	?
Cc1nn(-c2ccccc2)c2c1C(O)n1c(nc3ccccc31)S2 (stereo unspecified)	?	·	-2.4%	11.2µM*	40.4	?
CC1=CC=CN2C[C@H](O)CN=C12	·	·	·	·	·	12.2%
O=C(Oc1c(CN2CCOCC2)cc(Cl)c2cccnc12)c1ccccc1Br	·	-20.3%	?	?	-67.2*	·
COc1ccc(N2CSC3=C(C#N)C(c4cc(OC)c(OC)cc4OC)CC(=O)N3C2)c(OC)c1 (stereo unspecified)	·	-24.4%	1.99µM*	-8.1%	12.0	-7.4%
Cc1ccc2nc(N3CCN(S(=O)(=O)c4ccc5c(c4)OCCO5)CC3)c(C#N)cc2c1	?	-17.9%	-3.3%	14.1µM*	-39.8	?
Cc1onc(-c2c(F)cccc2Cl)c1C(=O)O/N=C(\N)c1ccc([N+](=O)[O-])o1	-0.9%	49.4%	-11.1%	?	-62.4*	-2.0%[46.1 µM]
Cc1ccccc1C1=NOC2CN(C(=O)c3ccc4c(c3)OCO4)CC12 (stereo unspecified)	·	·	·	·	45.8	·
COc1ccc(-c2nc(NC(=O)C3CC(=O)N(c4ccc5c(c4)OCCO5)C3)sc2C)cc1 (stereo unspecified)	?	?	-5.8%	?	-96.1*	?
CCc1cccc(CC)c1NC(=S)NCCc1c(C)[nH]c2ccc(C)cc12	?	3.6%	-5.2%	22.4µM*	-92.9*	?
CCSc1nc2n(n1)C(c1ccc(CC)cc1)C(C(=O)Nc1ccccc1OC)=C(C)N2 (stereo unspecified)	14.0%[46.1 µM]	-13.1%	·	·	-1.3	·
CCc1noc(C)c1C(=O)N1CCOc2ccc(CN3CCN(c4ccccn4)CC3)cc2C1	·	-10.5%	·	·	·	·
CN(C)S(=O)(=O)c1cccc(-c2nn(-c3ccccc3)cc2/C=C(\C#N)c2nc3ccccc3[nH]2)c1	-8.1%	-8.2%	-2.1%	?	21.0	?
CCc1nc2c(OCc3ccc(S(C)(=O)=O)cc3)cccn2c1N(C)C(=O)c1ccccc1F	·	-11.6%	·	·	-18.7	·
CCN(C(=O)C1CCCN(c2nc(-c3ccc(OC)cc3)no2)C1)c1ccccc1F (stereo unspecified)	·	-17.6%	-10.6%	?	-35.9	·
COc1ccc(-n2c(-c3ccccc3)nnc2-c2ccc(Cl)cc2)cc1	0.5%	-12.9%	10.2%	15.9%	7.8	10.3%[46.1 µM]
COc1ccccc1-c1nnc(SCC(=O)c2ccc(F)cc2)n1-c1ccccc1	?	13.4%	·	·	-9.1	-6.5%[46.1 µM]
CC(=O)OC[C@@H]1O[C@H](CCON=C(C)C)C=C[C@@H]1OC(C)=O	·	·	1.8%[12.9 µM]	·	·	·
COc1ccc(C2/C=C\CN(S(=O)(=O)c3ccc(C)cc3)C(Cc3ccccc3)C(=O)N2Cc2ccc(F)cc2)cc1 (stereo unspecified)	·	·	-3.1%	·	·	·
Cc1cc(C)c(Cn2c(C(O)c3ccccc3)nc3ccccc32)c(C)c1 (stereo unspecified)	?	-26.1%	·	·	?	?
C=CCn1c(C)cc(C(=O)COc2ccc(C)nc2[N+](=O)[O-])c1C	?	?	-2.0%	?	-92.1*	?
